Bioassay records (PubChem)
KB-3-1 tox = kills parental KB-3-1 adenocarcinoma cells | KB-3-1 viability, CellTiter-Glo ATP luminescence, 72 h | Potency, µM (top dose mostly 46.1 µM), hits mostly cytotoxic | hit rate 1.4% among 400,000 | AID 1347075; also: nearly all actives have a fitted effect of over 60% in size
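72 h, 37 °C compound treatment of KB-3-1 parental cells; CellTiter-Glo added, 10 min, luminescence read. Data corrected against DMSO-only plates and normalized before curve fitting.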
HT1080 IDH1KD tx = toxicity to HT-1080 IDH1 knockdown cells (counter line). HT-1080 IDH1 knockdown viability, ATP luminescence, 48 h. Potency, µM (highest dose often 46.1 µM), actives largely listed as cytotoxic. hit rate 2% among 360,000. AID 686971
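% activity derives from luminescence (CellTiter-Glo), normalised to DMSO and no-cell wells. HT-1080-IDH1KD cells, 750/well, had 48 h compound exposure at 37 °C.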
HT1080NT lethal = kills 2HG-producing HT-1080-NT fibrosarcoma cells | HT-1080-NT fibrosarcoma viability, CellTiter-Glo ATP luminescence, 48 h | Potency, µM (top dose mostly 46.1 µM), actives largely listed as cytotoxic | hit rate 1.6% among 360,000;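 also: NT is the 2HG producing partner of a matched IDH1 knockdown line; nearly all actives have a fitted effect of over 55% in size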
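HT-1080-NT fibrosarcoma cells (2HG-overproducing), 750 cells/well in RPMI with 5% FBS, dosed after 2 h and incubated 48 h at 37C. CellTiter-Glo luminescence normalized to DMSO and no-cell wells; concentration-response curves fitted and classed.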
KB-V1 cytotox = KB-V1 MDR subline cytotoxicity; KB-V1 MDR cells viability, CellTiter-Glo, 72 h; Potency, µM (highest dose often 46.1 µM), most hits filed as cytotoxic; hit rate 3.4% among 400,000; AID 1347076; also: nearly all actives have a fitted effect of over 60% in size
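qHTS viability screen in drug-selected KB-V1 MDR cells: 72 h compound treatment at 37 degrees C, ATP luminescence end point.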
MCF10A rerep = DNA re-replication induction in MCF 10a cells | AID 624296 | MCF 10A DNA re-replication, Hoechst nuclear intensity, 48 h | Potency, µM (series often up to 46.1 µM), actives largely listed as activators | hit rate 2.9% among 350,000; also: nearly all actives have a fitted effect of over 50% in size
SW480 rereplic = DNA re-replication induction in SW480 cells; Potency, µM (highest dose often 46.1 µM), most hits filed as activators; AID 624297; hit rate 1.8% among 340,000; SW480 DNA re-replication, Hoechst DNA content imaging, 48 h; also: nearly all actives have a fitted effect of over 55% in size
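Readout is total intensity of Hoechst-stained nuclei, excited at 405 nm and collected at 500-530 nm. Compound treatment lasted 48 hr at 37 C in 5% CO2 before staining.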
Large screens that a line does not name were inactive; ! = not active in a repeat. A selection: hits, their analogues and other compounds. The true share with any hit is near 8%. Calls follow the shape of the dose curve; as a rule, active = well fitted curve in the direction sought with a large enough effect; inconclusive = small, poorly fitted or top-dose-only effect, or another doubt; inactive = no such curve, though single readings can be large; an effect the other way counts as inactive or inconclusive.

Cc1ccc(C2(CC(=O)N3CCCC3)CCOC(C(C)C)C2)cc1 (stereo unspecified)	none
O=C(c1ccccn1)N(Cc1ccco1)C1(C(=O)NC2CCCCC2)CCCCC1	KB-V1 cytotox 9.2µM
Cc1ccc(C2=NN(C(=O)c3ccccc3F)C(c3ccccc3F)C2)cc1 (stereo unspecified)	KB-3-1 tox inconclusive, HT1080 IDH1KD tx 13µM, HT1080NT lethal 13µM, KB-V1 cytotox inconclusive, MCF10A rerep inconclusive, SW480 rereplic inconclusive
CCOC(=O)c1sc(C)c2c1NC(C)(c1cccs1)NC2=O (stereo unspecified)	HT1080 IDH1KD tx inconclusive, KB-V1 cytotox 5.2µM
CCOc1ccc(-n2nc3c(=O)n(CCN4CCCCC4)nc(C)c3c2C)cc1	SW480 rereplic 23µM
CN(C(=O)c1ccc(COc2ccccc2Br)o1)c1ccccc1	none
CC(C)C(OC(=O)c1ccco1)C(=O)NC1CCCC1 (stereo unspecified)	none
COc1ccccc1S(=O)(=O)Cc1ccc(C(=O)N2CCN(c3cccc(Cl)c3)CC2)o1	KB-3-1 tox 6.5µM, HT1080 IDH1KD tx 21µM, HT1080NT lethal inconclusive, KB-V1 cytotox 16µM, MCF10A rerep 15µM, SW480 rereplic inconclusive
Cc1ccc(CC(=O)Nc2ccc(Cl)cn2)cc1	none
Cc1ccc2c(c1)C(c1ccncc1)=NNC(c1ccccc1)=N2	none
Cc1cccc(/C=N/NC(=O)c2cc(Br)ccc2OCc2ccccc2)n1	HT1080 IDH1KD tx 18µM, HT1080NT lethal inconclusive, MCF10A rerep inconclusive, SW480 rereplic inconclusive
Cc1cccc(NC(=O)CN2C(=O)CC(c3ccccc3)Sc3ccccc32)c1 (stereo unspecified)	KB-V1 cytotox inconclusive (no result: HT1080 IDH1KD tx, HT1080NT lethal, MCF10A rerep, SW480 rereplic)
CCOc1ccc(CCNC(=O)COC(=O)COc2ccc(C(C)=O)cc2)cc1OCC	none
Cc1ccc(NC2CCCN(C(=O)c3snnc3C)C2)cc1C (stereo unspecified)	none
CCCC[C@@H]1Cc2[nH][nH]c(=O)c2[C@H](c2cccc3ccccc23)O1	HT1080 IDH1KD tx 26µM, HT1080NT lethal inconclusive (no result: MCF10A rerep, SW480 rereplic)
COc1ccc2[nH]c(CN3CCN(CC=C(C)C)C(CCO)C3)c(C)c2c1 (stereo unspecified)	MCF10A rerep 16.4µM
Cc1nn(C)c(C(=O)N2CCc3ccccc32)c1Br	KB-V1 cytotox inconclusive, MCF10A rerep inconclusive
Cc1cccc(C(=O)N(c2ccccn2)C(C)c2ccco2)c1 (stereo unspecified)	none
Cc1cccc(/C=N/NC(=O)c2ccccc2OCc2cccc(Br)c2)n1	HT1080 IDH1KD tx inconclusive, MCF10A rerep 18µM
Cc1cccc(N2CCN(S(=O)(=O)c3cc(Cl)ccc3Cl)CC2)c1C	none (no result: HT1080 IDH1KD tx, HT1080NT lethal, MCF10A rerep, SW480 rereplic)
O=C(Nc1cc(Cl)ccc1O)c1cc2nc(-c3ccc4c(c3)OCO4)cc(C(F)(F)F)n2n1	none (no result: HT1080 IDH1KD tx, HT1080NT lethal, MCF10A rerep, SW480 rereplic)
Cc1ccc(NC(=O)CCNC(=O)Cn2cnc3ccccc3c2=O)cc1F	none
Nc1nc2sc3c(c2cc1C(=O)N1CCOCC1)CCCC3	none
CN(C)c1ccc(/C=C/c2nc3ccccc3s2)cc1	KB-3-1 tox 16µM!, HT1080 IDH1KD tx inconclusive, HT1080NT lethal inconclusive, KB-V1 cytotox 13µM!, MCF10A rerep inconclusive, SW480 rereplic 9.2µM
CC(C)(C)c1ccc(NC(=O)N2CCN(c3ccc([N+](=O)[O-])cn3)CC2)cc1	KB-3-1 tox inconclusive, HT1080 IDH1KD tx 23µM, HT1080NT lethal inconclusive, KB-V1 cytotox inconclusive, MCF10A rerep inconclusive
O=C(Nc1ccc(F)cc1)c1ccc(-n2cncn2)c([N+](=O)[O-])c1	KB-3-1 tox inconclusive, KB-V1 cytotox 12µM
C/C=C/C(=O)N(CC)c1ccccc1C	none
S=C1NC2(CCCCC2)Nc2ccccc21	none
CSc1nnc2c(n1)OC=Nc1ccccc1-2	MCF10A rerep inconclusive
Cc1cccc(NC(=O)c2ccccc2O)c1C	HT1080NT lethal inconclusive, KB-V1 cytotox 16µM
CN(C)c1ccc(/C=N\NC(=S)SCN2C(=O)C3CCC(C)(C2=O)C3(C)C)cc1 (stereo unspecified)	MCF10A rerep 7.3µM, SW480 rereplic inconclusive
Cc1cc(C)nc(NC(=O)/C=C/c2ccc3c(c2)OCO3)c1	KB-3-1 tox inconclusive, HT1080 IDH1KD tx 4.6µM, HT1080NT lethal inconclusive, KB-V1 cytotox inconclusive, MCF10A rerep inconclusive
COc1ccc(S(=O)(=O)Nc2cc3c4c(oc3c3ccccc23)CC(C)(C)CC4=O)cc1	KB-3-1 tox inconclusive, HT1080 IDH1KD tx inconclusive, HT1080NT lethal inconclusive, KB-V1 cytotox inconclusive
COc1ccc(OCCN2CCC(C(=O)NC(c3ccc(F)cc3)c3ccc4ccccc4n3)CC2)cc1 (stereo unspecified)	KB-3-1 tox inconclusive, HT1080 IDH1KD tx inconclusive, HT1080NT lethal inconclusive (no result: MCF10A rerep, SW480 rereplic)
COc1cccc(NC(=O)C2=COCCO2)c1	none
CCn1c(SCC(=O)NC2CCCC2)nnc1C(C)NC(=O)c1ccccc1Br (stereo unspecified)	none
COc1ccccc1OCC(=O)Nc1ccc2c(c1)C(=O)N(CC1CCCO1)C2=O (stereo unspecified)	none
CCC(C)Sc1ccc(-c2nc3ccc(C)cn3c2NCc2ccccc2)cc1 (stereo unspecified)	KB-3-1 tox inconclusive, KB-V1 cytotox inconclusive, MCF10A rerep inconclusive
Cc1c(C(O)CN2CCN(Cc3ccc4c(c3)OCO4)CC2)c2ccccc2n1C (stereo unspecified)	HT1080 IDH1KD tx 11.2µM, HT1080NT lethal inconclusive, SW480 rereplic inconclusive
CC1(C)Cc2c(sc(NC(=O)COc3cccc4ccccc34)c2C#N)C(C)(C)N1	KB-3-1 tox inconclusive, HT1080 IDH1KD tx 14.6µM, HT1080NT lethal 9.2µM, MCF10A rerep 16.4µM, SW480 rereplic inconclusive
FCCCOc1ccc(-c2nccc(-c3ccc(Cl)cc3)n2)cc1	none
CCn1c(C(=O)N2CCCC(C(=O)O)C2)cc2sccc21 (stereo unspecified)	none
CC(/C=N/NC(=O)c1cc(-c2ccc(C)s2)[nH]n1)=C\c1ccccc1	KB-3-1 tox 20.6µM, HT1080 IDH1KD tx 7.31µM, HT1080NT lethal 5.17µM, KB-V1 cytotox inconclusive, MCF10A rerep 6.51µM, SW480 rereplic inconclusive
O=C(CC1C(=O)NCCN1CC1CCCCC1)NCCCN1CCOCC1 (stereo unspecified)	none
CCn1c(=O)c(C(=O)Nc2ccccc2)c(O)c2ccccc21	none
COc1ccc(CCNC(=O)NCCc2c[nH]c3ccccc23)cc1OC	none
Cc1ccccc1OCc1nc2ccc(S(=O)(=O)N3CCOCC3)cc2[nH]1	KB-V1 cytotox 20.6µM
Cc1nc2oc3c(NCc4ccccn4)ncnc3c2c2c1COC(C)(C)C2	KB-3-1 tox inconclusive, KB-V1 cytotox 2.1µM
CC1CN(S(=O)(=O)c2ccc(C(=O)NCCCn3ccnc3)cc2)CC(C)O1 (stereo unspecified)	HT1080 IDH1KD tx 1.84µM, HT1080NT lethal 2.06µM, MCF10A rerep 3.66µM, SW480 rereplic 5.8µM
Cc1cccc(-c2nc(CS(=O)CC(=O)NCc3ccc(Cl)cc3)c(C)o2)c1 (stereo unspecified)	none (no result: HT1080 IDH1KD tx, HT1080NT lethal, MCF10A rerep, SW480 rereplic)
COc1ccccc1OCCNC(=O)C(c1ccccc1)c1ccccc1	KB-V1 cytotox inconclusive
